Legend:
Assay in all cases: cell viability of combination (% of vehicle); higher = less cytotoxic
Conditions in all cases: 1 µM; 72 h; partner dose: 10 nM
[1] = system: HCI01 (cells of a triple-negative basal-like breast cancer xenograft)
Protocol: (§1)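 PDX cells were treated for 72 h with each drug at 1 µM plus afatinib (10 nM; 1 µM for WHIM30). Luciferase viability is expressed as percent of vehicle.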

[2] = system: UCD52 (cells of a triple-negative basal-like breast cancer xenograft)
Protocol: as §1

[3] = system: WHIM2 (cells of a triple-negative basal-like breast cancer xenograft)
Protocol: as §1

| SMILES | cell viability of combination [1] | cell viability of combination [2] | cell viability of combination [3] |
| --- | --- | --- | --- |
| Clc1ccc(C(Cn2ccnc2)OCc2ccsc2Cl)c(Cl)c1 (stereo not drawn) [Tioconazole] + CN(C)C/C=C/C(=O)Nc1cc2c(Nc3ccc(F)c(Cl)c3)ncnc2cc1O[C@H]1CCOC1 [Afatinib] | 65.4 | 81.8 | 47.5 |
| CC(C)COc1ccc(CNC(=O)N(Cc2ccc(F)cc2)C2CCN(C)CC2)cc1 [Pimavanserin] + CN(C)C/C=C/C(=O)Nc1cc2c(Nc3ccc(F)c(Cl)c3)ncnc2cc1O[C@H]1CCOC1 [Afatinib] | 52.8 | 65.2 | 50.8 |
| COc1cc2nccc(Oc3ccc(NC(=O)C4(C(=O)Nc5ccc(F)cc5)CC4)cc3)c2cc1OC.O=C(O)CC(O)C(=O)O [Cabozantinib malate (XL184)] + CN(C)C/C=C/C(=O)Nc1cc2c(Nc3ccc(F)c(Cl)c3)ncnc2cc1O[C@H]1CCOC1 [Afatinib] | 50.8 | 64.7 | 43.2 |
| CC[C@@]1(O)C(=O)OCc2c1cc1n(c2=O)Cc2cc3c(CN(C)C)c(O)ccc3nc2-1 [Topotecan] + CN(C)C/C=C/C(=O)Nc1cc2c(Nc3ccc(F)c(Cl)c3)ncnc2cc1O[C@H]1CCOC1 [Afatinib] | 40.1 | 76.4 | 31.4 |
| CN(C)c1ccc(O)c2c1CC1CC3C(N(C)C)C(=O)C(C(N)=O)=C(O)C3(O)C(=O)C1=C2O.Cl (stereo not drawn) [Minocycline HCl] + CN(C)C/C=C/C(=O)Nc1cc2c(Nc3ccc(F)c(Cl)c3)ncnc2cc1O[C@H]1CCOC1 [Afatinib] | 66.6 | 75.9 | 49.9 |
| COc1ccc(C[C@H](N)C(=O)N[C@@H]2[C@H](O)[C@H](n3cnc4c(N(C)C)ncnc43)O[C@@H]2CO)cc1.Cl.Cl [Puromycin dihydrochloride] + CN(C)C/C=C/C(=O)Nc1cc2c(Nc3ccc(F)c(Cl)c3)ncnc2cc1O[C@H]1CCOC1 [Afatinib] | 69.5 | 18.2 | 82.6 |
| C[C@H]1O[C@@H](O[C@H]2[C@@H](O)C[C@H](O[C@H]3[C@@H](O)C[C@H](O[C@H]4CC[C@@]5(C)[C@H](CC[C@@H]6[C@@H]5C[C@@H](O)[C@]5(C)[C@@H](C7=CC(=O)OC7)CC[C@]65O)C4)O[C@@H]3C)O[C@@H]2C)C[C@H](O)[C@@H]1O [Digoxin] + CN(C)C/C=C/C(=O)Nc1cc2c(Nc3ccc(F)c(Cl)c3)ncnc2cc1O[C@H]1CCOC1 [Afatinib] | 27.8 | 19.5 | 61.3 |
| COC(=O)NC(C(=O)NC(Cc1ccccc1)C(O)CN(Cc1ccc(-c2ccccn2)cc1)NC(=O)C(NC(=O)OC)C(C)(C)C)C(C)(C)C (stereo not drawn) [Atazanavir] + CN(C)C/C=C/C(=O)Nc1cc2c(Nc3ccc(F)c(Cl)c3)ncnc2cc1O[C@H]1CCOC1 [Afatinib] | 48.8 | 56.9 | 54 |
| CC[C@@]1(O)C(=O)OCc2c1cc1n(c2=O)Cc2cc3c(CN(C)C)c(O)ccc3nc2-1.Cl [Topotecan HCl] + CN(C)C/C=C/C(=O)Nc1cc2c(Nc3ccc(F)c(Cl)c3)ncnc2cc1O[C@H]1CCOC1 [Afatinib] | 41.4 | 66.5 | 25.2 |
| COc1cc2c(Oc3ccc(NC(=O)C4(C(=O)Nc5ccc(F)cc5)CC4)cc3F)ccnc2cc1OCCCN1CCOCC1 + CN(C)C/C=C/C(=O)Nc1cc2c(Nc3ccc(F)c(Cl)c3)ncnc2cc1O[C@H]1CCOC1 [Afatinib] | 33.9 | 28.5 | 37.7 |
| CCCCCCCCc1ccc(CCC(N)(CO)CO)cc1.Cl [Fingolimod (FTY720)] + CN(C)C/C=C/C(=O)Nc1cc2c(Nc3ccc(F)c(Cl)c3)ncnc2cc1O[C@H]1CCOC1 [Afatinib] | 53.7 | 69.9 | 44.5 |
| CCOC(=O)c1c(CSc2ccccc2)n(C)c2cc(Br)c(O)c(CN(C)C)c12.Cl [Arbidol HCl] + CN(C)C/C=C/C(=O)Nc1cc2c(Nc3ccc(F)c(Cl)c3)ncnc2cc1O[C@H]1CCOC1 [Afatinib] | 55.3 | 53 | 45.2 |
| Cc1ccc(NC(=O)c2ccc(CN3CCN(C)CC3)cc2)cc1Nc1nc(-c2cccnc2)cs1 [Masitinib (AB1010)] + CN(C)C/C=C/C(=O)Nc1cc2c(Nc3ccc(F)c(Cl)c3)ncnc2cc1O[C@H]1CCOC1 [Afatinib] | 47.8 | – | 54.7 |
| CC1(C)Cc2c(-c3ccccc3)c(-c3ccc(Cl)cc3)c(CC(=O)O)n2C1 [Licofelone] + CN(C)C/C=C/C(=O)Nc1cc2c(Nc3ccc(F)c(Cl)c3)ncnc2cc1O[C@H]1CCOC1 [Afatinib] | 66.1 | – | 46.8 |
| COc1cccc2c1C(=O)c1c(O)c3c(c(O)c1C2=O)CC(O)(C(=O)CO)CC3OC1CC(N)C(O)C(C)O1 (stereo not drawn) [Doxorubicin] + CN(C)C/C=C/C(=O)Nc1cc2c(Nc3ccc(F)c(Cl)c3)ncnc2cc1O[C@H]1CCOC1 [Afatinib] | 43.8 | – | 15.6 |
| COc1ncc(-c2ccc3nccc(-c4ccnnc4)c3c2)cc1NS(=O)(=O)c1ccc(F)cc1F + CN(C)C/C=C/C(=O)Nc1cc2c(Nc3ccc(F)c(Cl)c3)ncnc2cc1O[C@H]1CCOC1 [Afatinib] | 28.7 | – | 15.7 |
| COC1=C(OC)C(=O)C(CCCCCCCCCCO)=C(C)C1=O [Idebenone] + CN(C)C/C=C/C(=O)Nc1cc2c(Nc3ccc(F)c(Cl)c3)ncnc2cc1O[C@H]1CCOC1 [Afatinib] | 58.8 | – | 50.1 |

| SMILES | cell viability of combination [1] | cell viability of combination [2] | cell viability of combination [3] |
| --- | --- | --- | --- |
| CC1CC(=O)NN=C1c1ccc(NN=C(C#N)C#N)cc1 (stereo not drawn) [Levosimendan] + CN(C)C/C=C/C(=O)Nc1cc2c(Nc3ccc(F)c(Cl)c3)ncnc2cc1O[C@H]1CCOC1 [Afatinib] | 52.7 | – | 51.2 |
| Cn1cnc2c(F)c(Nc3ccc(Br)cc3F)c(C(=O)NOCCO)cc21 + CN(C)C/C=C/C(=O)Nc1cc2c(Nc3ccc(F)c(Cl)c3)ncnc2cc1O[C@H]1CCOC1 [Afatinib] | 40.5 | – | 34.8 |
| CCN(CC)CCNC(=O)c1c(C)[nH]c(C=C2C(=O)Nc3ccc(F)cc32)c1C [Sunitinib] + CN(C)C/C=C/C(=O)Nc1cc2c(Nc3ccc(F)c(Cl)c3)ncnc2cc1O[C@H]1CCOC1 [Afatinib] | 38.8 | – | 25.7 |
| CC(=O)C1(O)Cc2c(O)c3c(c(O)c2C(OC2CC(N)C(O)C(C)O2)C1)C(=O)c1ccccc1C3=O.Cl (stereo not drawn) [Idarubicin HCl] + CN(C)C/C=C/C(=O)Nc1cc2c(Nc3ccc(F)c(Cl)c3)ncnc2cc1O[C@H]1CCOC1 [Afatinib] | 131 | – | 11.7 |
| C#Cc1cccc(Nc2ncnc3cc(OCCOC)c(OCCOC)cc23)c1 [Erlotinib] + CN(C)C/C=C/C(=O)Nc1cc2c(Nc3ccc(F)c(Cl)c3)ncnc2cc1O[C@H]1CCOC1 [Afatinib] | 41.1 | – | 42 |
| Cl.Clc1ccccc1CN1CCc2sccc2C1 [Ticlopidine HCl] + CN(C)C/C=C/C(=O)Nc1cc2c(Nc3ccc(F)c(Cl)c3)ncnc2cc1O[C@H]1CCOC1 [Afatinib] | 57.8 | – | 47.9 |
| CC(C)Nc1cc(-c2c[nH]c(C(=O)NC(CO)c3cccc(Cl)c3)c2)c(Cl)cn1 (stereo not drawn) + CN(C)C/C=C/C(=O)Nc1cc2c(Nc3ccc(F)c(Cl)c3)ncnc2cc1O[C@H]1CCOC1 [Afatinib] | 50.7 | – | 30.3 |
| CN(C)CC=CC(=O)Nc1cc2c(Nc3ccc(F)c(Cl)c3)ncnc2cc1OC1CCOC1.O=C(O)C=CC(=O)O.O=C(O)C=CC(=O)O (stereo not drawn) [Afatinib dimaleate] + CN(C)C/C=C/C(=O)Nc1cc2c(Nc3ccc(F)c(Cl)c3)ncnc2cc1O[C@H]1CCOC1 [Afatinib] | 50.8 | – | 35.4 |
| COc1cc2nccc(Oc3ccc(NC(=O)NC4CC4)c(Cl)c3)c2cc1C(N)=O [Lenvatinib (E7080)] + CN(C)C/C=C/C(=O)Nc1cc2c(Nc3ccc(F)c(Cl)c3)ncnc2cc1O[C@H]1CCOC1 [Afatinib] | 40 | – | 32.5 |
| CC(NCCCc1cccc(C(F)(F)F)c1)c1cccc2ccccc12 (stereo not drawn) [Cinacalcet] + CN(C)C/C=C/C(=O)Nc1cc2c(Nc3ccc(F)c(Cl)c3)ncnc2cc1O[C@H]1CCOC1 [Afatinib] | 51.6 | – | 46.1 |
| C#Cc1cccc(Nc2ncnc3cc(OCCOC)c(OCCOC)cc23)c1.Cl [Erlotinib Hydrochloride] + CN(C)C/C=C/C(=O)Nc1cc2c(Nc3ccc(F)c(Cl)c3)ncnc2cc1O[C@H]1CCOC1 [Afatinib] | 47.7 | – | 37.5 |
| [O-]n1ccccc1=S.[O-]n1ccccc1=S.[Zn+2] [Zinc Pyrithione] + CN(C)C/C=C/C(=O)Nc1cc2c(Nc3ccc(F)c(Cl)c3)ncnc2cc1O[C@H]1CCOC1 [Afatinib] | 47.4 | – | 33.9 |
| C1=C\COCc2cc(ccc2OCCN2CCCC2)Nc2nccc(n2)-c2cccc(c2)COC/1 [Pacritinib] + CN(C)C/C=C/C(=O)Nc1cc2c(Nc3ccc(F)c(Cl)c3)ncnc2cc1O[C@H]1CCOC1 [Afatinib] | 37.8 | – | 38.8 |
| O=C(O)CO.[NH2-].[NH2-].[Pt+2] [Nedaplatin] + CN(C)C/C=C/C(=O)Nc1cc2c(Nc3ccc(F)c(Cl)c3)ncnc2cc1O[C@H]1CCOC1 [Afatinib] | 49.9 | – | 48.5 |
| CCCCc1oc2ccccc2c1C(=O)c1cc(I)c(OCCN(CC)CC)c(I)c1.Cl [Amiodarone HCl] + CN(C)C/C=C/C(=O)Nc1cc2c(Nc3ccc(F)c(Cl)c3)ncnc2cc1O[C@H]1CCOC1 [Afatinib] | 68.8 | – | 57.7 |
| Cl.Cl.O=C1c2c(O)ccc(O)c2C(=O)c2c(NCCNCCO)ccc(NCCNCCO)c21 [Mitoxantrone HCl] + CN(C)C/C=C/C(=O)Nc1cc2c(Nc3ccc(F)c(Cl)c3)ncnc2cc1O[C@H]1CCOC1 [Afatinib] | 61.6 | – | 13.5 |

— the supplement of paper PMC6992640
